Targets with a hit are over-represented here; the source holds about 7,900 in all. About 0.6% of all pairs of compound and target were hits.

Results on 39 targets are retold here after the supplement of paper PMC10849652.

UniProt Q00013, sequence (Q00013 whole entry, looked up): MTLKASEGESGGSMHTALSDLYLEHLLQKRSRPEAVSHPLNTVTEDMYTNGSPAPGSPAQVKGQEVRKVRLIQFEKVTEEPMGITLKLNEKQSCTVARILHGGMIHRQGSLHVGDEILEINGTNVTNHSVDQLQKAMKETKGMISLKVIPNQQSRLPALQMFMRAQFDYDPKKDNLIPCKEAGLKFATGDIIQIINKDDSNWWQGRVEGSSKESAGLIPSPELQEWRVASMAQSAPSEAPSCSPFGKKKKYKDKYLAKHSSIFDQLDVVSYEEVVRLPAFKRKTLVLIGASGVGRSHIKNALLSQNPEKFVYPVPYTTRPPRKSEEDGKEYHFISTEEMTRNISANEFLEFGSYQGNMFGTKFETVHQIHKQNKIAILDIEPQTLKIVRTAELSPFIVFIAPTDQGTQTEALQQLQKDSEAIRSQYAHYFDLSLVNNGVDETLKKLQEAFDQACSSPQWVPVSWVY
UniProt O14950, sequence (O14950 whole entry, looked up): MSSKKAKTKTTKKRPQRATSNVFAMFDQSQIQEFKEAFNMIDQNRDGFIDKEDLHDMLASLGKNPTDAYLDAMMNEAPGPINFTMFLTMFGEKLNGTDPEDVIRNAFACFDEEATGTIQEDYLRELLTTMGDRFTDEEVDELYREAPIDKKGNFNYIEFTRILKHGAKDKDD
UniProt Q14978, sequence (Q14978 whole entry, looked up): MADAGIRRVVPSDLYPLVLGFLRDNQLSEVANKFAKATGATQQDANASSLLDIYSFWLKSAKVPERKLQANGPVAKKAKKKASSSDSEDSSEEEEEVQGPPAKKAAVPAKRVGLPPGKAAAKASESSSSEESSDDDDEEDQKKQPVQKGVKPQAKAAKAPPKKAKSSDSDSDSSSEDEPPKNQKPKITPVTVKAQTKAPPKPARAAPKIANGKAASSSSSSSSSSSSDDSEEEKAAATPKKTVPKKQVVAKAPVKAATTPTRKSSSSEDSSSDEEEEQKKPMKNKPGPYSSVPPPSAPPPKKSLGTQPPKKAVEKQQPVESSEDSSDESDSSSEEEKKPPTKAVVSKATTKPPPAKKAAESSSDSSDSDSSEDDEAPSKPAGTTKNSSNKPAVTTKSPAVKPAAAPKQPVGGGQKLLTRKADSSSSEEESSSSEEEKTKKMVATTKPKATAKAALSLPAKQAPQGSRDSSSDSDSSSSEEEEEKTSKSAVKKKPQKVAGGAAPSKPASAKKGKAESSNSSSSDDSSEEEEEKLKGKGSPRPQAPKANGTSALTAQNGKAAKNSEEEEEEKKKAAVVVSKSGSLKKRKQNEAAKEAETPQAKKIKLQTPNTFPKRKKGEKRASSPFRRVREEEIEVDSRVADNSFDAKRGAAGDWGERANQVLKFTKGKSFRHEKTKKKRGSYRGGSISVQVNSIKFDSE
UniProt P46934, sequence (P46934 whole entry, looked up): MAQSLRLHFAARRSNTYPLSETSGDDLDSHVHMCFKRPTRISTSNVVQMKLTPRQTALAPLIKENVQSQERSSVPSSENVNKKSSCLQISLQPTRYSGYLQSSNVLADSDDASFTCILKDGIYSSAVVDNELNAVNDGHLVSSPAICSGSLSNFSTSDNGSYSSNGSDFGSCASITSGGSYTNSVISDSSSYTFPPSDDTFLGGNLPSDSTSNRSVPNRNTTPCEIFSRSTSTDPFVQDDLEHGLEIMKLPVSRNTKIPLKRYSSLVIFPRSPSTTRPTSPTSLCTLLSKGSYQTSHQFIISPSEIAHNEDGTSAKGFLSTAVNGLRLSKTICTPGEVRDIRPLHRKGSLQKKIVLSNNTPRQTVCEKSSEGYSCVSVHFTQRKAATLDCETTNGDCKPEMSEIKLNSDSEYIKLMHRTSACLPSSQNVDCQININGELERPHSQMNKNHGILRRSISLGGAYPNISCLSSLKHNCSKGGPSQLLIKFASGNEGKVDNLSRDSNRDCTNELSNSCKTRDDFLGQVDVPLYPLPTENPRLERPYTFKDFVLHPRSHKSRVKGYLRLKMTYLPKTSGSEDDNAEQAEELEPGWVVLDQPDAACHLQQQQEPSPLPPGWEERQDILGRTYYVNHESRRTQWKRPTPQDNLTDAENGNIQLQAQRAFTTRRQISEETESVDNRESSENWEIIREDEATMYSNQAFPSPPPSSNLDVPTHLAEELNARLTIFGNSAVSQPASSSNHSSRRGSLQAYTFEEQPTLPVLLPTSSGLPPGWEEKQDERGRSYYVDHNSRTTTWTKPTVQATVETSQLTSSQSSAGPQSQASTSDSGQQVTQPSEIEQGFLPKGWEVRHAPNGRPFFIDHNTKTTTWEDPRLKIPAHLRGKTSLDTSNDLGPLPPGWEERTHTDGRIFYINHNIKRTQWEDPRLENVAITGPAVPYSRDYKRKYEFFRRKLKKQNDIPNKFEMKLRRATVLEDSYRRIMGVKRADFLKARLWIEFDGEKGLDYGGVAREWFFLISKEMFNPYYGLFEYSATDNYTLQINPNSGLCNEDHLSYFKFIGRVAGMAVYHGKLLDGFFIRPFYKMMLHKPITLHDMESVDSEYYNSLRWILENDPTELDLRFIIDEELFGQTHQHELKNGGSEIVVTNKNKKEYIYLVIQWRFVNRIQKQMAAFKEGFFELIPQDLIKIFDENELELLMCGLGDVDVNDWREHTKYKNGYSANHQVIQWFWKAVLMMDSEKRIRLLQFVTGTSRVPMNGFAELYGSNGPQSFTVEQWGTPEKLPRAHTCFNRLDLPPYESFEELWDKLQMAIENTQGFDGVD
UniProt P00846, sequence (P00846 whole entry, looked up): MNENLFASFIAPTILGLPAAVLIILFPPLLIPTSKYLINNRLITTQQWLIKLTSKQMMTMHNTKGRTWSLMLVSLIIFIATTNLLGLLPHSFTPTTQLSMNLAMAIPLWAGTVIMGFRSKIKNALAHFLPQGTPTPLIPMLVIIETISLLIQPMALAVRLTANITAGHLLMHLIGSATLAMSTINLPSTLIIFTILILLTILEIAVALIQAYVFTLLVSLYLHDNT
UniProt Q9H1E3, sequence (Q9H1E3 whole entry, looked up): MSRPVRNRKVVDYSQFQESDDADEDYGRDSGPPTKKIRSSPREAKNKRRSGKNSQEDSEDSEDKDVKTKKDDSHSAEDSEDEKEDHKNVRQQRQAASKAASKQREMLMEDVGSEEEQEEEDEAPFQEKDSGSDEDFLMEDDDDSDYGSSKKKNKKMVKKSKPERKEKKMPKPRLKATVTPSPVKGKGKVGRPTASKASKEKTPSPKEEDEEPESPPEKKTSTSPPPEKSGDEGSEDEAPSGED
UniProt Q9BUK6, sequence (Q9BUK6 whole entry, looked up): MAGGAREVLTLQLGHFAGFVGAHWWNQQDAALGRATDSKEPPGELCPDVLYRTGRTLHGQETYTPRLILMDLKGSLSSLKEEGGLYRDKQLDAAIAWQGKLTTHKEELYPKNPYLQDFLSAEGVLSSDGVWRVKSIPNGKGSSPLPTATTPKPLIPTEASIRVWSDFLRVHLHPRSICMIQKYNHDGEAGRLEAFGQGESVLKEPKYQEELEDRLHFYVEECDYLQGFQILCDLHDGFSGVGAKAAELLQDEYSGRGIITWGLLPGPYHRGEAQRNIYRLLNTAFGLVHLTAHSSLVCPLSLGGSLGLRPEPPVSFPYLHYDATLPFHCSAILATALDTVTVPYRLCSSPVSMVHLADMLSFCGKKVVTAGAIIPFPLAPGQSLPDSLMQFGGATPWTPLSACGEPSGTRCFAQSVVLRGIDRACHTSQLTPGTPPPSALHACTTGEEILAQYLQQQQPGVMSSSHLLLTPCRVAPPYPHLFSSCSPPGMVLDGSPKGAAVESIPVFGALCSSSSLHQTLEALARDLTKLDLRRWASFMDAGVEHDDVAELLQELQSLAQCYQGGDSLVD
UniProt P43246, sequence (P43246 whole entry, looked up): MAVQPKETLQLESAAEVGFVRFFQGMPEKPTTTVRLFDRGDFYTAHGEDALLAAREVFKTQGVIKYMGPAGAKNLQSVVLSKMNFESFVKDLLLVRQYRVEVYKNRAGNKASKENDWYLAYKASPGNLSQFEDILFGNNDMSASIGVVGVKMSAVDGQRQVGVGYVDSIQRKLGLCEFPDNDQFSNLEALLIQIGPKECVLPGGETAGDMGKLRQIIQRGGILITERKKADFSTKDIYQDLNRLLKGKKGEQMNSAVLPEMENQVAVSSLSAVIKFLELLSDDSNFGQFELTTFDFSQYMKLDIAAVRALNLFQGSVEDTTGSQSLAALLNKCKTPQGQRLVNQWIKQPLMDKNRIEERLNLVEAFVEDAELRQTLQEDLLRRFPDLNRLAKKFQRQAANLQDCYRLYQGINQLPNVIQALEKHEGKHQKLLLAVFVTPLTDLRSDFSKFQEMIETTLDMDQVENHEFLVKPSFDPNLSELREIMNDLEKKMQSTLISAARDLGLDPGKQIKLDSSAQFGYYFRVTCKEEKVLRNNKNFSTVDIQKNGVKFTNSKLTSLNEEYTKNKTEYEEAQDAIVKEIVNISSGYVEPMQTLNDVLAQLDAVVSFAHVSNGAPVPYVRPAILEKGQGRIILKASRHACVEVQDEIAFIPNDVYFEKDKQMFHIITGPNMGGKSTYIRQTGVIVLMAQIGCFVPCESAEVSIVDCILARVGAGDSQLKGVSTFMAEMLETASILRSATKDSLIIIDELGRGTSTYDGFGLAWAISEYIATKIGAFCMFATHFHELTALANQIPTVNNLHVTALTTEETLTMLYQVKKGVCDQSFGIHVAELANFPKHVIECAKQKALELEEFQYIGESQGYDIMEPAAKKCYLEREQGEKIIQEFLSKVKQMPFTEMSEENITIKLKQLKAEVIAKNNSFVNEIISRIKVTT
UniProt P15559, sequence (P15559 whole entry, looked up): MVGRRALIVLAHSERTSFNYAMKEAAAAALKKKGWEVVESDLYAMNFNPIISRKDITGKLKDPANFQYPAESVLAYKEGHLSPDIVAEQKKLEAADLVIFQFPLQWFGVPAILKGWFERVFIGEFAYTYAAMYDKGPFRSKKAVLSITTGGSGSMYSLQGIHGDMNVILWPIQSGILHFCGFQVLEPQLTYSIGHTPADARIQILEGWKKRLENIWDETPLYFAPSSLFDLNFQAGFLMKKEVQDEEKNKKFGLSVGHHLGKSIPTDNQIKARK

Compound in the first assay: Cc1nc(Nc2ncc(C(=O)Nc3c(C)cccc3Cl)s2)cc(N2CCN(CCO)CC2)n1 [dasatinib]
In words: log2 fold change, soluble protein after heating vs DMSO (PISA); higher = thermal stabilisation; K562 cells, 10 uM, 30 min; active = over 0.2 and 3.5 SD of the protein, either way, in both replicates (recomputed). In outline:
(§1)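 For each measurement, 10 μM compound was applied for 30 min to K562 cells at 2×10^6 cells/mL. Aliquots were heated for 3 min across 48°C-58°C, pooled, and extracted in PBS with 0.5% NP-40 at 4°C; the supernatant after 21,000xg for 90 min was soluble protein. This was quantified by TMTpro 16plex LC-MS/MS with channel sums equalised, and thermal stability was reported relative to control samples from duplicates, on a log2 fold-change scale.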
For MSH2 (UniProt P43246), the log2 fold change is -0.038 (inactive).
The same measure, in the same setting: under MT-ATP6 (UniProt P00846) stands -0.101 (inactive); under MRPS2 (UniProt Q9Y399), -0.026 (inactive).
The same measure, in the same setting: the value for NOB1 (UniProt Q9ULX3) was -0.054 (inactive); that for MPP1 (UniProt Q00013) was -0.086 (inactive); that for NUCKS1 (UniProt Q9H1E3) was 0.037 (inactive).
For the target ORC3 isoform 2 (UniProt Q9UBD5), the log2 fold change is -0.298 (inactive).
The same measure, in the same setting: under NOLC1 isoform 2 (UniProt Q14978) stands 0.145 (inactive).
Same read-out and setting: the value for NEDD4 isoform 4 (UniProt P46934) was -0.068 (inactive); that for MRPS22 (UniProt P82650) was -0.024 (inactive); that for MSTO1 (UniProt Q9BUK6) was -0.174 (inactive).
Same read-out and setting: under NCAPD2 (UniProt Q15021) stands -0.159 (inactive); under MYL12B (UniProt O14950), 0.001 (inactive).
Regarding NEU1 (UniProt Q99519), the log2 fold change is 0.019 (inactive).
On the same count and under the same terms, the value for NA, A0A096LPI6 was -0.005 (inactive); that for MRPS33 (UniProt Q9Y291) was 0.031 (inactive).

Compound in the next assay: Cc1ncc(-c2ccnc(Nc3ccc(S(C)(=O)=O)cc3)n2)n1C(C)C
The assay is described as above. In a few lines: as §1
On to NFATC2 (UniProt Q13469), for which the log2 fold change was -0.445 (active).
Still for that read-out and setting: under MRPS18B (UniProt Q9Y676) stands -0.342 (inactive); under PACS1 (UniProt Q6VY07), -0.018 (inactive).
On the same count and under the same terms, under NUP205 (UniProt Q92621) stands -0.004 (inactive).
On the same count and under the same terms, the value for NA, A0A0B4J2A0 was 0.006 (inactive); that for OSBP (UniProt P22059) was -0.067 (inactive); that for MKNK1 (UniProt Q9BUB5) was -0.04 (inactive).
In the case of NMNAT1 (UniProt Q9HAN9), the log2 fold change is -0.047 (inactive).
On to MRPS25 (UniProt P82663), for which the log2 fold change was 0.044 (inactive).
Still for that read-out and setting: the value for NME1 isoform 2 (UniProt P15531) was -0.003 (inactive); that for MRPL47 (UniProt Q9HD33) was 0.073 (inactive); that for NDUFA12 (UniProt Q9UI09) was 0.029 (inactive).
Take MOV10 (UniProt Q9HCE1): the log2 fold change is 0.068 (inactive).
In the case of MTHFD1, A0A384N5Y3, the log2 fold change is -0.031 (inactive).
In the case of MRPS5 (UniProt P82675), the log2 fold change was 0.067 (inactive).
Still for that read-out and setting: under NFATC2IP (UniProt Q8NCF5) stands -0.146 (inactive); under NOL11 (UniProt Q9H8H0), 0.11 (inactive).
NDUFA6 (UniProt P56556): the log2 fold change is 0.027 (inactive).
The same measure, in the same setting: under OSBPL8 (UniProt Q9BZF1) stands -0.047 (inactive); under NOSIP (UniProt Q9Y314), 0.247 (inactive); under NR2C2 isoform 2 (UniProt P49116), 0.021 (inactive).
NDUFB8 (UniProt O95169): the log2 fold change is -0.04 (inactive).
With NQO1 (UniProt P15559), the log2 fold change was -0.022 (inactive).
On the same count and under the same terms, under MSH2 (UniProt P43246) stands 0.034 (inactive); under MT-ATP6 (UniProt P00846), -0.043 (inactive).
On the same count and under the same terms, the value for MRPS2 (UniProt Q9Y399) was -0.062 (inactive).
As for NOB1 (UniProt Q9ULX3), the log2 fold change is -0.045 (inactive).
The same measure, in the same setting: under MPP1 (UniProt Q00013) stands -0.019 (inactive).
The same measure, in the same setting: under NUCKS1 (UniProt Q9H1E3) stands 0.169 (inactive); under ORC3 isoform 2 (UniProt Q9UBD5), -0.118 (inactive); under NOLC1 isoform 2 (UniProt Q14978), -0.376 (active).
Same read-out and setting: under NEDD4 isoform 4 (UniProt P46934) stands 0.052 (inactive); under MRPS22 (UniProt P82650), 0.012 (inactive); under MSTO1 (UniProt Q9BUK6), -0.005 (inactive).
On to NCAPD2 (UniProt Q15021), for which the log2 fold change is 0.08 (inactive).
Same read-out and setting: the value for MYL12B (UniProt O14950) was -0.002 (inactive).
Turning to NEU1 (UniProt Q99519), the log2 fold change is -0.147 (inactive).
With NA, A0A096LPI6, the log2 fold change was -0.04 (inactive).
On the same count and under the same terms, under MRPS33 (UniProt Q9Y291) stands -0.04 (inactive).

Compound in another assay: Cn1cc(-c2ccc3c(c2)CCN3C(=O)Cc2cccc(C(F)(F)F)c2)c2c(N)ncnc21
The description is as above. In a few lines: as §1
In the case of NFATC2 (UniProt Q13469), the log2 fold change was -0.025 (inactive).
The same measure, in the same setting: under MRPS18B (UniProt Q9Y676) stands 0.005 (inactive); under PACS1 (UniProt Q6VY07), -0.006 (inactive).
Same read-out and setting: under NUP205 (UniProt Q92621) stands -0.005 (inactive).
As to NA, A0A0B4J2A0, the log2 fold change was 0.025 (inactive).
Take OSBP (UniProt P22059): the log2 fold change was -0.024 (inactive).
Same read-out and setting: under MKNK1 (UniProt Q9BUB5) stands 0.117 (inactive).
On the same count and under the same terms, the value for NMNAT1 (UniProt Q9HAN9) was -0.143 (inactive); that for MRPS25 (UniProt P82663) was 0.037 (inactive); that for NME1 isoform 2 (UniProt P15531) was 0.088 (inactive).
The same measure, in the same setting: under MRPL47 (UniProt Q9HD33) stands -0.174 (inactive); under NDUFA12 (UniProt Q9UI09), 0.109 (inactive); under MOV10 (UniProt Q9HCE1), -0.055 (inactive).
Regarding MTHFD1, A0A384N5Y3, the log2 fold change is 0.087 (inactive).
On the same count and under the same terms, under MRPS5 (UniProt P82675) stands 0.039 (inactive); under NFATC2IP (UniProt Q8NCF5), 0.097 (inactive); under NOL11 (UniProt Q9H8H0), -0.006 (inactive).
For NDUFA6 (UniProt P56556), the log2 fold change was 0.089 (inactive).
On the same count and under the same terms, the value for OSBPL8 (UniProt Q9BZF1) was -0.225 (inactive); that for NOSIP (UniProt Q9Y314) was -0.063 (inactive).
Still for that read-out and setting: the value for NR2C2 isoform 2 (UniProt P49116) was -0.003 (inactive).
In the case of NDUFB8 (UniProt O95169), the log2 fold change was -0.08 (inactive).
Consider NQO1 (UniProt P15559), for which the log2 fold change was 0.049 (inactive).
Same read-out and setting: the value for MSH2 (UniProt P43246) was 0.024 (inactive); that for MT-ATP6 (UniProt P00846) was -0.024 (inactive); that for MRPS2 (UniProt Q9Y399) was 0.043 (inactive).
The same measure, in the same setting: under NOB1 (UniProt Q9ULX3) stands -0.003 (inactive).
With MPP1 (UniProt Q00013), the log2 fold change was 0.047 (inactive).
Still for that read-out and setting: under NUCKS1 (UniProt Q9H1E3) stands 0.005 (inactive); under ORC3 isoform 2 (UniProt Q9UBD5), 0.067 (inactive).
The same measure, in the same setting: under NOLC1 isoform 2 (UniProt Q14978) stands -0.013 (inactive); under NEDD4 isoform 4 (UniProt P46934), -0.016 (inactive); under MRPS22 (UniProt P82650), 0.003 (inactive).
Take MSTO1 (UniProt Q9BUK6): the log2 fold change was 0.064 (inactive).
On the same count and under the same terms, under NCAPD2 (UniProt Q15021) stands -0.035 (inactive).
On the same count and under the same terms, the value for MYL12B (UniProt O14950) was 0.117 (inactive); that for NEU1 (UniProt Q99519) was -0.04 (inactive).
As to NA, A0A096LPI6, the log2 fold change is -0.003 (inactive).
MRPS33 (UniProt Q9Y291): the log2 fold change is -0.033 (inactive).
